# Assay results: PubChem BioAssay
# The source made the active and inactive calls. How the calls were made is not given here.
# Molecular target: Pantothenate synthetase (Mycobacterium tuberculosis (strain ATCC 25618 / H37Rv)) (UniProt P9WIL5)
# Assay: Recombinant Mtb pantothenate synthetase (PanC) inhibitors, coupled enzyme, confirmatory (AID 375);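 further: 0% = full reaction with vehicle and 100% = no enzyme background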
# Settings: coupled enzyme assay; at 10 µM, hits give high values
# Sequence of Pantothenate synthetase (Mycobacterium tuberculosis (strain ATCC 25618 / H37Rv)) (P9WIL5 whole entry, looked up): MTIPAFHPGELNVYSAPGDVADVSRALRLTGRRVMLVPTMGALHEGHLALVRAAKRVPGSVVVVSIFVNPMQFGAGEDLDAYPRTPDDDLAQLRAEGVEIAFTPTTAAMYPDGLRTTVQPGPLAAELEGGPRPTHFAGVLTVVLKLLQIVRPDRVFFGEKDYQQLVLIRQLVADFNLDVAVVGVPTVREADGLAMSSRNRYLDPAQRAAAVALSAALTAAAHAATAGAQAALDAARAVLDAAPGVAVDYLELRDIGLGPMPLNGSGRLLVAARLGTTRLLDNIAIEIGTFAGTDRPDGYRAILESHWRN
row,Compound,inhibition
1,N#Cc1c(/N=C/c2cccs2)sc2c1CCCCC2,0% (inactive)
2,CCCOc1ccccc1NC(=O)c1ccc(N)cc1,3% (inactive)
3,Cn1c(=O)c2c(nc(NCCNC(=O)c3ccco3)n2Cc2ccccc2Cl)n(C)c1=O,0% (inactive)
4,Cc1cccc(N2CCN(C(=O)c3ccc(NS(=O)(=O)c4c(C)noc4C)cc3)CC2)c1C,0% (inactive)
5,CC1CCCN(C(=O)C23CCC(C)(C(=O)C2)C3(C)C)C1 (stereo not given),0% (inactive)
6,CCC1(C)Cc2c(sc3nc(SCC(=O)O)[nH]c(=O)c23)CO1 (stereo not given),0% (inactive)
7,COc1ccc(C)cc1S(=O)(=O)N(CC(=O)O)c1ccccc1,0% (inactive)
8,O=c1c2ccccc2[nH]c(=S)n1CCN1CCC(=C(c2ccc(F)cc2)c2ccc(F)cc2)CC1,4% (inactive)
9,Cc1cccc(N2C(=O)CC(N(C(=O)c3ccco3)c3cccc(C)c3)C2=O)c1 (stereo not given),0% (inactive)
10,CCN(CC)S(=O)(=O)c1ccc(NC(=O)Cn2cnc3ccccc3c2=O)cc1,0% (inactive)
11,O=C(Cc1ccsc1-c1ccccc1)NO,0% (inactive)
12,COc1ccc(N(CC(=O)Nc2ccc3c(c2)OCCO3)S(=O)(=O)c2cccnc2)cc1,0% (inactive)
13,Cc1nc(C)c(C(=O)OCC(=O)N2CCN(c3ccccc3)CC2)s1,0% (inactive)
14,COc1ccc2c(c1)c(CC(=O)O)c(C)n2C(=O)c1ccc(Cl)cc1,5% (inactive)
15,COc1ccc(C2C(C(C)=O)=C(C)N=c3s/c(=C/c4ccc5c(c4)OCO5)c(=O)n32)cc1 (stereo not given),0% (inactive)
16,CCOc1cc(S(=O)(=O)N2CCC(Cc3ccccc3)CC2)c(OCC)cc1-n1cnnn1,7% (inactive)
17,CCOC(=O)c1sc(C)c2c1NC(C)(c1cccs1)NC2=O (stereo not given),4% (inactive)
18,CC1=NS(=O)(=O)c2cc(Cl)ccc2N1,6% (inactive)
19,COc1ccc2cc3cc(C(=O)NCC4CCCO4)oc3nc2c1 (stereo not given),3% (inactive)
20,CC1=C(C(=O)N2CCCCC2)C(c2cccs2)C2=C(CCCC2=O)N1 (stereo not given),0% (inactive)

row,Compound,inhibition
1,CCOC(=O)C(CC)Sc1ncnc2nc[nH]c12 (stereo not given),0% (inactive)
2,C=CCNC(=O)CN(c1cccc(Br)c1)S(C)(=O)=O,0% (inactive)
3,COC(=O)COc1ccc(C(=O)OC)cc1,2% (inactive)
4,CCc1nnc(NC(=O)C2CC(=O)N(Cc3ccco3)C2)s1 (stereo not given),0% (inactive)
5,CCN(CC)C(=O)Cn1c(=O)n(Cc2ccccc2Cl)c2c1c(=O)n(C)c(=O)n2C,3% (inactive)
6,CC(=O)CCc1c(C)[nH]c2ccccc2c1=O,1% (inactive)
7,O=S(=O)(NCC1CCCO1)c1cccc(C(F)(F)F)c1 (stereo not given),0% (inactive)
8,C=CCn1c(SCC(=O)O)nnc1-c1cccc(Cl)c1,0% (inactive)
9,CCOc1ccccc1Nc1nnc(SCC(=O)N2CCCC2)s1,0% (inactive)
10,Cc1ccc(S(=O)(=O)N2C(=O)CCC2C(=O)Nc2ccc3c(c2)OCCO3)cc1 (stereo not given),0% (inactive)
11,O=C(O)c1ccc(-n2nc(C(F)(F)F)c3c2-c2ccoc2CC3)cc1,0% (inactive)
12,Cc1ccccc1-c1nc(CN2CCC(C(=O)NCCCN3CCOCC3)CC2)c(C)o1,5% (inactive)
13,CC(C)COC(=O)C(C#N)c1nc2ccccc2nc1N1CCN(Cc2ccccc2)CC1 (stereo not given),0% (inactive)
14,CCN(CC)S(=O)(=O)c1ccc(NC(=O)c2cccc3c2C(=O)N(CCOC)C3)cc1,4% (inactive)
15,CCC1=C(C(=O)OC)C(c2cc(OC)ccc2OC)C(C#N)=C(N)O1 (stereo not given),8% (inactive)
16,Cc1cccc(C)c1NC(=O)c1cc(S(=O)(=O)N2CCOCC2)ccc1F,0% (inactive)
17,O=c1[nH]c2ccc(Br)cc2c(-c2ccccc2)c1N1CCOCC1,1% (inactive)
18,CCN(c1ccc(OC)cc1)S(=O)(=O)c1ccc2c(c1)CCN2C(=O)CCC(=O)O,0% (inactive)
19,CC1=C(c2ccc(Cl)cc2)[N+](=O)C(C)(C)N1[O-],0% (inactive)
20,O=C(c1cccn2c(=O)c3cc(Cl)ccc3nc12)N1CCOCC1,3% (inactive)
